Measured values published in paper PMC7826789 (International Journal of Molecular Sciences, 2021).

Key:
Conditions in all cases: Compound Concentration (nM):1000
BRSK2 = system: BRSK2
BTK = system: BTK
BUB1 = system: BUB1
CAMK1B = system: T1, CAMK1B
T1 construct: gene PNCK

CAMK1D = system: CAMK1D
CAMK1G = system: CAMK1G
CAMK1 = system: CAMK1
CAMK2A = system: CAMK2A
CAMK2B = system: CAMK2B
CAMK2D = system: CAMK2D
CAMK2G = system: CAMK2G
CAMK4 = system: CAMK4
CAMKK1 = system: CAMKK1
CAMKK2 = system: CAMKK2
CASK = system: CASK
CDC2L1 = system: T2, CDC2L1
T2 construct: gene CDK11B

CDC2L2 = system: CDC2L2
CDC2L5 = system: T3, CDC2L5
T3 construct: gene CDK13

CDK11 = system: T4, CDK11
T4 construct: gene CDK19

CDK2 = system: CDK2
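Also: KINOMEscan scanMAX binding as percent activity remaining versus control; lower means stronger binding.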

Row | SMILES | Percent Control (BRSK2) [%] | Percent Control (BTK) [%] | Percent Control (BUB1) [%] | Percent Control (CAMK1B) [%] | Percent Control (CAMK1D) [%] | Percent Control (CAMK1G) [%] | Percent Control (CAMK1) [%] | Percent Control (CAMK2A) [%] | Percent Control (CAMK2B) [%] | Percent Control (CAMK2D) [%] | Percent Control (CAMK2G) [%] | Percent Control (CAMK4) [%] | Percent Control (CAMKK1) [%] | Percent Control (CAMKK2) [%] | Percent Control (CASK) [%] | Percent Control (CDC2L1) [%] | Percent Control (CDC2L2) [%] | Percent Control (CDC2L5) [%] | Percent Control (CDK11) [%] | Percent Control (CDK2) [%]
1 | NS(=O)(=O)c1ccc(Nc2ncc(-c3ccccc3)o2)cc1 [GW572399X] | 100 | 96 | 80 | 100 | 100 | 100 | 78 | 94 | 100 | 100 | 100 | 100 | 100 | 100 | 94 | 100 | 100 | 26 | 100 | 100
2 | COC(=O)Nc1nc2ccc(Oc3ccc(NC(=O)Nc4cc(C(F)(F)F)ccc4F)cc3)cc2s1.Cl [GW693917A] | 93 | 72 | 65 | 75 | 90 | 100 | 88 | 93 | 88 | 98 | 100 | 100 | 100 | 100 | 93 | 98 | 78 | 19 | 5.3 | 65
3 | CCc1ccc(Oc2nccc(-c3c(-c4ccc(F)cc4)ncn3C3CCNCC3)n2)cc1 [SB-242719] | 100 | 100 | 73 | 100 | 86 | 100 | 90 | 67 | 63 | 100 | 100 | 100 | 100 | 100 | 83 | 89 | 66 | 100 | 95 | 100
4 | O=C(Nc1n[nH]c2nc(-c3ccc(O)cc3)c(Br)cc12)C1CC1 [SB-725317] | 47 | 97 | 94 | 100 | 100 | 100 | 100 | 93 | 97 | 100 | 100 | 100 | 100 | 100 | 100 | 100 | 100 | 90 | 100 | 51
5 | COc1cc(N2CCN(C(C)C)CC2)ccc1Nc1nc(Nc2ccc(F)cc2C(=O)NC[C@@H](O)CO)c2cc[nH]c2n1 [GSK1392956A] | 100 | 100 | 88 | 60 | 40 | 75 | 73 | 69 | 64 | 87 | 90 | 57 | 79 | 45 | 78 | 100 | 100 | 64 | 91 | 86
6 | COc1ccccc1-c1cc(/C=C2\C(=O)Nc3ncc(Br)cc32)cc(Br)c1O [GW442130X] | 100 | 99 | 73 | 78 | 100 | 100 | 100 | 85 | 88 | 100 | 100 | 94 | 100 | 100 | 100 | 100 | 100 | 91 | 62 | 89
7 | Cl.c1ccc(Cc2nc3ccc(Nc4ncnc5ccccc45)cc3[nH]2)cc1 [GR269666A] | 91 | 100 | 100 | 89 | 100 | 100 | 90 | 93 | 99 | 100 | 100 | 100 | 100 | 100 | 100 | 100 | 100 | 100 | 100 | 100
8 | COc1ccc2[nH]c3c4[nH]c5ccc(OC)cc5c4c4c(c3c2c1)C(=O)NC4=O [GW296115X] | 6.2 | 74 | 29 | 78 | 64 | 76 | 80 | 70 | 100 | 64 | 80 | 98 | 78 | 74 | 100 | 90 | 91 | 100 | 100 | 93
9 | CC1=C(C(=O)Nc2ccc3[nH]ncc3c2)C(c2ccc3ccccc3c2)CC(=O)N1 (centres unmarked) [GSK270822A] | 73 | 13 | 60 | 67 | 97 | 91 | 83 | 87 | 87 | 79 | 79 | 100 | 70 | 69 | 86 | 100 | 90 | 85 | 90 | 100
10 | COc1ccc2c(-c3ccnc(Nc4cccc(OC(F)(F)F)c4)n3)cnn2n1 [GW810372X] | 77 | 84 | 86 | 100 | 100 | 100 | 100 | 100 | 100 | 100 | 100 | 100 | 91 | 81 | 96 | 100 | 100 | 100 | 100 | 100
11 | CN(C)CCNC(=O)Nc1ccc(N(C)c2ccnc(Nc3ccc(CS(C)(=O)=O)cc3)n2)cc1.Cl [GW830900A] | 96 | 74 | 55 | 93 | 91 | 100 | 100 | 92 | 84 | 93 | 100 | 100 | 99 | 93 | 91 | 100 | 89 | 100 | 100 | 98
12 | COc1cccc(-n2ncc3c(N/N=C/c4ccncc4)ncnc32)c1 [GW784752X] | 61 | 100 | 77 | 99 | 100 | 100 | 99 | 89 | 82 | 100 | 100 | 100 | 100 | 100 | 68 | 100 | 97 | 83 | 100 | 72
13 | CN1CCN(C(=O)c2ccc(NC(=O)Nc3ccc(N(C)c4ccnc(Nc5ccc(CS(C)(=O)=O)cc5)n4)cc3)cc2)CC1.Cl [GW830263A] | 100 | 50 | 46 | 85 | 98 | 88 | 100 | 86 | 86 | 69 | 100 | 100 | 28 | 100 | 85 | 67 | 51 | 13 | 100 | 87
14 | NS(=O)(=O)c1ccc(N/N=C2\C(=O)Nc3ccc(C(=O)NCCc4c[nH]cn4)cc32)cc1 [GW300660X] | 89 | 100 | 54 | 85 | 100 | 100 | 100 | 100 | 100 | 100 | 100 | 100 | 100 | 100 | 100 | 100 | 100 | 79 | 100 | 
15 | NS(=O)(=O)c1ccc(N/N=C2\C(=O)Nc3ccc(-c4cnco4)cc32)cc1 [GW276655] | 66 | 50 | 74 | 76 | 71 | 85 | 74 | 56 | 78 | 72 | 91 | 100 | 63 | 83 | 84 | 100 | 100 | 56 | 100 | 32
16 | COc1cccc(-c2c[nH]c3c(N/N=C/c4ccncc4)ncnc23)c1 [GW814408X] | 92 | 77 | 50 | 95 | 100 | 97 | 100 | 77 | 81 | 84 | 100 | 100 | 100 | 95 | 44 | 81 | 53 | 87 | 100 | 62
17 | C[C@@H](Oc1cc(-n2cnc3ccc(OC4CCN(C)CC4)cc32)sc1C(N)=O)c1ccccc1Cl [GSK579289A] | 56 | 92 | 88 | 100 | 61 | 81 | 55 | 74 | 80 | 52 | 69 | 100 | 85 | 67 | 11 | 97 | 94 | 79 | 100 | 74
18 | COc1cc2ncn(-c3cc(O[C@H](C)c4ccccc4Cl)c(C(N)=O)s3)c2cc1OC [GSK237701A] | 47 | 53 | 56 | 87 | 91 | 93 | 86 | 89 | 100 | 82 | 88 | 100 | 92 | 43 | 88 | 100 | 97 | 75 | 84 | 
19 | COc1cc(C=NNc2ncnc3c2cnn3-c2ccccc2)ccc1O [GW513184X] | 73 | 100 | 81 | 100 | 100 | 100 | 100 | 97 | 100 | 100 | 100 | 100 | 100 | 100 | 64 | 100 | 100 | 96 | 100 | 66
20 | Cl.O=C(Nc1ccc(Oc2ccc3[nH]c(NC(=O)c4ccccc4)nc3c2)cc1)Nc1cc(C(F)(F)F)ccc1F [GW709042A] | 73 | 93 | 92 | 100 | 97 | 100 | 95 | 100 | 95 | 100 | 100 | 100 | 100 | 100 | 93 | 92 | 100 | 100 | 23 | 100
